Screening results: PubChem BioAssay, National Center for Advancing Translational Sciences (NCATS)
The list is not random: actives were taken first. Their share in the collection is about 19%.
IL1B secr inh: inhibitors of inflammasome signaling (IL-1 beta secretion); THP-1 LPS/ATP IL-1B secretion, AlphaLISA, 16 h; hits give low values; 360,000 tested, 4.7% active; activity change, % at 57.5 µM; AID 743279; in the data active = activity change below about -50%; inconclusive = mostly about -30% to -49%
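THP-1 cells pretreated 1 hr with compounds (up to 57.5 uM final), then stimulated with LPS (250 ng/mL final) plus ATP (1.25 mM final); secreted IL-1B measured by AlphaLISA after 16 hr, decreased signal indicating inhibition.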
MCF10A rerep: induces DNA re-replication in MCF 10a normal breast cells | Potency, µM (highest dose often 46.1 µM), most hits filed as activators | MCF 10A DNA re-replication, Hoechst nuclear intensity, 48 h | 350,000 tested, 2.9% active; note: nearly all actives have a fitted effect of over 50% in size
SW480 rereplic: induces DNA re-replication in SW480 colon adenocarcinoma cells. 340,000 tested, 1.8% active. SW480 DNA re-replication, Hoechst DNA content imaging, 48 h. Potency, µM (titrated, usually from 46.1 µM), actives largely listed as activators; note: nearly all actives have a fitted effect of over 55% in size
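Hoechst fluorescence of nuclei (405 nm excitation, 500-530 nm emission) measured by plate-scanning imager after 48 hr compound exposure at 37 C; re-replication scored as increased number of nuclei with elevated intensity.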
BCR signal inh: inhibitors of chronic active B-cell receptor signaling | 340,000 tested, 0.05% active | Potency, µM (highest dose often 46.1 µM), hits mostly inhibitors | ABC-DLBCL IkBa-CBG/CBR reporter, luminescence ratio, 4 h | AID 493014; active = well fitted inhibition curve with a large enough effect in the signal ratio, with a control signal flat, not every such curve was filed as active; inconclusive = small, poorly fitted or top-dose-only effect, or effect the other way, or a change in a side signal; the % refers to the signal ratio
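Compounds up to 46 uM were incubated four hours with TMD8 cells whose green CBG68 luciferase is fused to IkappaBalpha; red CBR luminescence normalised the signal, and concentration-effect curves were fitted to fusion, red and ratio data.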
TDP1 cell noCPT: qHTS for Inhibitors of human tyrosyl-DNA phosphodiesterase 1 (TDP1): qHTS in cells in absence of CPT. DT40 Tdp1-/- hTDP1 cells, no CPT, ATP luminescence, 48 h. Potency, µM (series often up to 46.2 µM), actives largely listed as inhibitors. 420,000 tested, 15% active. AID 686978, 2013; note: nearly all actives have a fitted effect of over 55% in size
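A cellular qHTS used chicken DT40 cells lacking endogenous Tdp1 but carrying stably transfected human TDP1. Compounds were applied without camptothecin, and cell growth kinetics were judged by ATP-dependent luminescence after ≥48 hr.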
TDP1 cell CPT: growth inhibition of DT40 Tdp1-/-;hTDP1 cells with camptothecin (screen for TDP1 inhibitors); chicken DT40 Tdp1-/-;hTDP1 cells + 20 nM CPT, ATP luminescence, 48 h; Potency, µM (series often up to 46.2 µM), usual class: inhibitors; 420,000 tested, 12% active; note: nearly all actives have a fitted effect of over 55% in size
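Chicken DT40 Tdp1-/- cells stably complemented with human TDP1 were seeded at 400 cells/well in medium containing 20 nM camptothecin, exposed to pin-transferred compounds, and grown at 37 °C for at least 48 hr. Viability was read as ATP luminescence.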
Numbers stand for hits; n = inactive; u = inconclusive; x = no result shown; ! = a repeat was not active; [ ] = dose if it differs, or a comment. Unless noted, calls come from the whole dose curve; as a rule, active = well fitted curve in the direction sought with a large enough effect; inconclusive = small, poorly fitted or top-dose-only effect, or another doubt; inactive = no such curve, though single readings can be large; an effect the other way counts as inactive or inconclusive.

SMILES	IL1B secr inh	MCF10A rerep	SW480 rereplic	BCR signal inh	TDP1 cell noCPT	TDP1 cell CPT
C=CCN(CC=C)CCOc1cccc2ccccc12	-57.4	n	n	u	u	n
NC(=O)c1nsc(C(=O)N(c2cccc(F)c2)C(C(=O)NCc2ccccc2)c2ccc(O)cc2)c1N (stereo not drawn)	-51	u	n	u	21µM	u
Cc1nc2ccc(NC(=O)c3ccc(C)c(S(=O)(=O)N4CCOCC4)c3)cc2s1	n	n	n	n	u	18µM
CCc1noc(C)c1C(=O)NNC(=O)c1ccc(N(CC)CC)cc1	n	n	n	n	n	n
CCc1ccc(NC(=O)[C@H](C)NC(=O)C2CCN(C(=O)[C@@H](NC(=O)OC(C)(C)C)C(C)C)CC2)cc1	n	n	n	n	n	n
Cc1nc2ccccn2c1C(=O)N/N=C/c1ccccc1[N+](=O)[O-]	n	n	n	n	n	n
O=C(O)c1ccccc1[O-].O=C(O)c1ccccc1[O-].[Zn+2]	x	x	x	x	n	n
O=C(c1ccccn1)N1N=C2/C(=C/c3ccc(F)cc3)CCCC2C1c1ccc(F)cc1 (stereo not drawn)	-54.7	u	n	n	u	u
Cc1cccc(N2C(=O)C(CC(=O)Nc3ccccc3)N(C3CCCCC3)C2=O)c1 (stereo not drawn)	x	x	x	x	u	n
CC(=O)c1ccc(OCc2cccc(C(F)(F)F)c2)cc1O	n	n	u	n	n	n
Cc1ccc(C(Nc2ccccn2)c2ccc3cccnc3c2O)cc1 (stereo not drawn)	x	x	x	x	5.8µM	21µM
Cc1ccccc1COC[C@H](CC(C)C)N1CCN(C(=O)c2cccc(C(F)(F)F)c2)CCC1=O	n	n	u	n	13µM	16.4µM
CCOC(=O)C1(Cc2cccc(F)c2)CCN(C2CCOCC2)CC1	n	n	n	n	n	n
Fc1ccc(NC(=S)Nc2ccc(Cl)cc2)cc1	n	n	n	n	23µM	u
CCOc1ccc(NC(=O)CSc2nnnn2-c2ccc(C(N)=O)cc2)cc1	n	n	n	n	n	n
CCS(=O)(=O)NCCc1sc2nc(-c3ccc(OC)cc3)nn2c1C	x	x	x	u	21µM	u
COc1ccc(CCn2c(C)cc(C(=O)CN3C(=O)C(=O)N(Cc4ccco4)C3=O)c2C)cc1	n	n	n	n	9.2µM	13µM
O=C(c1cccc(Br)c1)N1CCN(S(=O)(=O)N2CCCCC2)CC1	n	n	n	n	n	n
Cc1ccc(C)c(S(=O)(=O)N2CCN(Cc3ccc(O)c4ncccc34)CC2)c1	n	u	u	n	5.8µM	5.8µM
CCn1nc(C(=O)NCC(c2cccs2)N2CCOCC2)c2ccccc2c1=O (stereo not drawn)	n	n	n	u	21µM	15µM
CS/C(=N\S(=O)(=O)c1cccs1)Nc1ccc(Br)cc1F	n	23µM!	n	n	u	n
Nc1c(S(=O)(=O)c2cccs2)c2nc3ccccc3nc2n1Cc1ccccc1	n	n[0.0737 µM]	n	u	u	u
COc1ccc(S(N)(=O)=O)cc1C(=O)OCC(=O)N1c2ccccc2NC(=O)C1(C)C	n	n	n	n	n	n
O=C1CCN(Cc2ccc(Cl)cc2Cl)C(=O)N1	n	n	n	x	n	n
Cc1ccccc1NC(=O)CSc1nc(N)c(C#N)c(-c2cccs2)c1C#N	n	n	n	u	u	n
CC(=O)Nc1ccc(NC(=O)C(C)OC(=O)CCCc2c[nH]c3ccccc23)cc1 (stereo not drawn)	n	n	6.5µM	u	n	n
Oc1ccc(CN2CCCCC2)c2cccnc12	n	n	n	u	5.2µM	5.2µM
COc1ccc(-c2nc3c(c(SCc4ccc(Br)cc4)n2)Cc2c(CO)cnc(C)c2O3)cc1	x	x	x	x	4.1µM	u
